Measured values: PubChem BioAssay (EPA / NIEHS)
Some compounds were tested as several samples or in several runs, with calls that do not always agree. The source made the active and inactive calls. Rule for the calls: active = hit-call score of the fitted dose curve at least 0.9, where 1 is the maximum; inactive = score below 0.9.

What was measured:
[1] = CEETOX_H295R_PROG: CeeTox H295R High-throughput Steroidogenesis Assay for Progesterone (PROG) (AID 2283442); conditions: actives raise or lower the signal
Method in brief: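 Measured analyte is progesterone secreted by H295R cells at 48 h of chemical treatment, following 10 uM forskolin priming. Quantitation used HPLC-MS/MS against a 7-point standard curve; cytotoxicity was checked by MTT absorbance.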

[2] = read-out: Tumor necrosis factor receptor superfamily member 6 (Homo sapiens) (UniProt P25445); assay: LTEA_HepaRG_FAS: Life Technologies and Expression Analysis (LTEA) Assay for Fas cell surface death receptor (FAS) using HepaRG (AID 2283447); conditions: mRNA level, 48 h; actives raise or lower the signal
Method in brief: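 Differentiated HepaRG cells in serum-free induction medium were exposed 48 h to 8 half-log concentrations up to 100 uM in 0.5% DMSO, in duplicate. FAS mRNA was measured by qRT-PCR normalised to ACTB, GAPDH and POLR2A; bidirectional fit versus DMSO.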

[3] = read-out: Fatty acid synthase (Homo sapiens) (UniProt P49327); assay: LTEA_HepaRG_FASN: Life Technologies and Expression Analysis (LTEA) Assay for Fatty Acid Synthase (FASN) using HepaRG (AID 2283448); conditions: mRNA level, 48 h; actives raise or lower the signal;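 for AC50: differentiated human HepaRG liver cells in serum-free induction medium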
Method in brief: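 FASN transcript measured by TaqMan qRT-PCR, normalised to three housekeeping genes, after 48 h chemical exposure of HepaRG cells. Eight-point half-log series from 100 uM in 0.5% DMSO, duplicates; gain or loss fitted against vehicle.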

[4] = read-out: Cyclin Dependent Kinase Inhibitor 1A (CDKN1A), CDKN1A (gene 1026); assay: LTEA_HepaRG_CDKN1A: Life Technologies and Expression Analysis (LTEA) Assay for Cyclin Dependent Kinase Inhibitor 1A (CDKN1A) using HepaRG (AID 2283450); conditions: mRNA level, 48 h; actives raise or lower the signal
Method in brief: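 Gain or loss of CDKN1A transcript is scored by bidirectional fitting against 0.5% DMSO vehicle. Human HepaRG cultures receive chemicals for 48 h across an 8-point series peaking at 100 uM; expression comes from qRT-PCR.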

[5] = read-out: Cyclin D1 (CCND1), CCND1 (gene 595); assay: LTEA_HepaRG_CCND1: Life Technologies and Expression Analysis (LTEA) Assay for Cyclin D1 (CCND1) using HepaRG (AID 2283451); conditions: mRNA level, 48 h; actives raise or lower the signal;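 for AC50: differentiated human HepaRG liver cells in serum-free induction medium; TaqMan qRT-PCR transcript level normalised to ACTB GAPDH and POLR2A housekeeping genes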
Method in brief: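 Expression change is measured by qRT-PCR in HepaRG cells after 48 h treatment across eight concentrations topping at 100 uM, with duplicate wells and DMSO (0.5%) serving as baseline for bidirectional fitting.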

[6] = read-out: catalase (CAT), CAT (gene 847); assay: LTEA_HepaRG_CAT: Life Technologies and Expression Analysis (LTEA) Assay for catalase (CAT) using HepaRG (AID 2283452); conditions: mRNA level, 48 h; actives raise or lower the signal;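 for AC50: TaqMan qRT-PCR signal normalized to ACTB GAPDH and POLR2A housekeeping genes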
Method in brief: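 HepaRG cells in serum-free induction medium, 0.5% DMSO vehicle, exposed 48 h in duplicate over 8 half-log concentrations from 100 uM. CAT mRNA measured by qRT-PCR, normalized to ACTB, GAPDH, POLR2A; bidirectional fit versus DMSO.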

[7] = read-out: flavin-containing dimethylaniline monooxygenases 3 (FMO3), FMO3 (gene 2328); assay: LTEA_HepaRG_FMO3: Life Technologies and Expression Analysis (LTEA) Assay for flavin-containing dimethylaniline monooxygenases 3 (FMO3) using HepaRG (AID 2283453); conditions: mRNA level, 48 h; actives raise or lower the signal;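 for AC50: differentiated human HepaRG liver cells in serum-free induction medium; FMO3 transcript by TaqMan qRT-PCR normalized to ACTB GAPDH and POLR2A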
Method in brief: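 FMO3 transcript quantified by TaqMan qRT-PCR against three housekeeping genes after 48 h chemical exposure of HepaRG cells. Eight-point half-log series, top 100 uM, 0.5% DMSO vehicle; phenobarbital 1mM induction control; up- or down-regulation fitted.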

[8] = read-out: Cytochrome P450 (CYP1A1), CYP1A1 (gene 1543); assay: LTEA_HepaRG_CYP1A1: Life Technologies and Expression Analysis (LTEA) Assay for Cytochrome P450 (CYP1A1) using HepaRG (AID 2283454); conditions: mRNA level, 48 h; actives raise or lower the signal
Method in brief: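 Using HepaRG cultures with 0.5% DMSO as vehicle, eight-concentration exposures (max 100 uM) lasted 48 h. Transcript levels were measured by TaqMan qRT-PCR and normalized to ACTB, GAPDH and POLR2A.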

[9] = read-out: CFLAR gene, CFLAR (gene 8837); assay: LTEA_HepaRG_CFLAR: Life Technologies and Expression Analysis (LTEA) Assay for CFLAR gene using HepaRG (AID 2283455); conditions: mRNA level, 48 h; actives raise or lower the signal
Method in brief: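 qRT-PCR read-out (Fluidigm/TaqMan) of CFLAR mRNA, normalized to three housekeeping genes, in differentiated human HepaRG cells after 48 h chemical exposure; 8-point half-log series from 100 uM in 0.5% DMSO; bidirectional curve fitting versus DMSO.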

[10] = read-out: Cyclin D2 (CCND2), CCND2 (gene 894); assay: LTEA_HepaRG_CCND2: Life Technologies and Expression Analysis (LTEA) Assay for Cyclin D2 (CCND2) using HepaRG (AID 2283449); conditions: mRNA level, 48 h; actives raise or lower the signal;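 note: CCND2 transcript measured by TaqMan qRT-PCR and normalised to three housekeeping genes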
Method in brief: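 HepaRG, 48 h dosing, 8-pt half-log curve from 100 uM, 0.5% DMSO; duplicate wells. Readout: CCND2 transcript by microfluidic qRT-PCR, housekeeping-normalised; bidirectional fit vs DMSO baseline.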

Chain of Fatty acid synthase (Homo sapiens) (P49327 whole entry, looked up): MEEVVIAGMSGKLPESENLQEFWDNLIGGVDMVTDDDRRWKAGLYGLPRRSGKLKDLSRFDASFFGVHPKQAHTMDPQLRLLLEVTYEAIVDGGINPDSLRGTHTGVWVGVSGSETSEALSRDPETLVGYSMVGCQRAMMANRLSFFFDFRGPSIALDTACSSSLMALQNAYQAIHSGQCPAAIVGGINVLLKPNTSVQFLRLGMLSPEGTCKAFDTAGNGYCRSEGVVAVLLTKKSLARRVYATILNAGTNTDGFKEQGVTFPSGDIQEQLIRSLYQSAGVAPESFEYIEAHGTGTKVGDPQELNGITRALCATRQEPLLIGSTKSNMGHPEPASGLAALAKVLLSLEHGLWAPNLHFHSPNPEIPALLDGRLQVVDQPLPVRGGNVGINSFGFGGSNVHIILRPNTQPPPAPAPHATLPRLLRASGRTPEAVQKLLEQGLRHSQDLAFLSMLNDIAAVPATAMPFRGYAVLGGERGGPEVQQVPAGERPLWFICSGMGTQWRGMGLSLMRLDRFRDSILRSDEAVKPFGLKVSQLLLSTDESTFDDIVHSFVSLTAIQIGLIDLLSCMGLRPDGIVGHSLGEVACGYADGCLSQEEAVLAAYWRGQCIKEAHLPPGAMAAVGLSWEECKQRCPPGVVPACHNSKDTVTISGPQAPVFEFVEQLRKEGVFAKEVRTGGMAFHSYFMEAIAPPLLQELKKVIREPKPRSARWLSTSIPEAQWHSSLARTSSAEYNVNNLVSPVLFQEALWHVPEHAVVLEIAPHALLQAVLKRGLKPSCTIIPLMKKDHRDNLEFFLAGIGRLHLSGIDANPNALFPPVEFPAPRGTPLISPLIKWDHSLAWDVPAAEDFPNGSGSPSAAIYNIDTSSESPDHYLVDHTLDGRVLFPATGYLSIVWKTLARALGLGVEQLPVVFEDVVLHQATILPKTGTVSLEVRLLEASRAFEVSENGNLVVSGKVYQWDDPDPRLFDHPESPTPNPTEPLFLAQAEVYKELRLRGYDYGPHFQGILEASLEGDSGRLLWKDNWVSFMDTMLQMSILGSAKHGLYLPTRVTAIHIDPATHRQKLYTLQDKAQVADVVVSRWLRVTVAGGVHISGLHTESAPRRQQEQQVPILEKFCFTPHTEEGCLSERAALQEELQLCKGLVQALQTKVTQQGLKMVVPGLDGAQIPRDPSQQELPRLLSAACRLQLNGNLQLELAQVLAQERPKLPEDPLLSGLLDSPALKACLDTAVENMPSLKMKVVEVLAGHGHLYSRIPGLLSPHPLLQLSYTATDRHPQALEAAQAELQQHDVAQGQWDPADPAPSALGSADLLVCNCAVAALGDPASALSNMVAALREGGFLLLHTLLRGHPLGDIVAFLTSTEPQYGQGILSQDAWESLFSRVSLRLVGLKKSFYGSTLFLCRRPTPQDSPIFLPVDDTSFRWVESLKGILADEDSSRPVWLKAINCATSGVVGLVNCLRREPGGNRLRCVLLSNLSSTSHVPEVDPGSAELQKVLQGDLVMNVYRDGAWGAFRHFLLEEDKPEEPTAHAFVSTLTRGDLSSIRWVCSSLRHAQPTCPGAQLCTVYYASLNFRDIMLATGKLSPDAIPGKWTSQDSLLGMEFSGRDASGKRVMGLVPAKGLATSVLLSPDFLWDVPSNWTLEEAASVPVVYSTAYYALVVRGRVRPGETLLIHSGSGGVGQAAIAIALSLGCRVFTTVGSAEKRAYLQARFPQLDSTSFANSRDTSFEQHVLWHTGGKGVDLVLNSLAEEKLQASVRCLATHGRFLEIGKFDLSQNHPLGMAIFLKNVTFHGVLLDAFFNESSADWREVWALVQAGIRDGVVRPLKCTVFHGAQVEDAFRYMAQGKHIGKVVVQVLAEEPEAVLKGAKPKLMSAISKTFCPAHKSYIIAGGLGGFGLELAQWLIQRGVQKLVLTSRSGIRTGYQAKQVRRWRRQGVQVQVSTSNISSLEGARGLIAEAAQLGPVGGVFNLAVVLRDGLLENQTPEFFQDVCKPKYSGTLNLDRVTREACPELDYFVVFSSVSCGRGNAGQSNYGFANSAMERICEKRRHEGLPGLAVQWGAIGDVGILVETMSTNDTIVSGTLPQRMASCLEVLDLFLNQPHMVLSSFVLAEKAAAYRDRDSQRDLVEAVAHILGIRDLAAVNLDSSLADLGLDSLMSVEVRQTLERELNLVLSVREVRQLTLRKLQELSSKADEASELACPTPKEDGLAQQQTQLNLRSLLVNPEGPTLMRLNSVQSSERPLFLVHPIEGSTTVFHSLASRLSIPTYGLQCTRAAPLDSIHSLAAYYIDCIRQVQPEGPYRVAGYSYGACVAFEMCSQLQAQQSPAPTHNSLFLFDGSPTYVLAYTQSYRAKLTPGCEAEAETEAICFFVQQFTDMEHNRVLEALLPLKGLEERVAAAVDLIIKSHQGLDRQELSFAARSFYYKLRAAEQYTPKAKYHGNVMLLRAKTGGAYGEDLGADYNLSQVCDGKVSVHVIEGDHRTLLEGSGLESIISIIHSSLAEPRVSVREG

Structure (SMILES) | outcome [1] | outcome [2] | outcome [3] | outcome [4] | outcome [5] | outcome [6] | outcome [7] | AC50 [8] | outcome [9] | outcome [10] | AC50 [3] | AC50 [10] | AC50 [6] | AC50 [7] | AC50 [9] | AC50 [2] | AC50 [5] | AC50 [4] | outcome [8]
CCOC(=O)C(Cl)Cc1cc(-n2nc(C)n(C(F)F)c2=O)c(F)cc1Cl (stereo unspecified) | inactive | inactive | inactive | inactive | inactive | inactive | inactive | 61.9 µM (active) | inactive | – | – | – | – | – | – | – | – | – | –
CCCCNC(=O)n1c(NC(=O)OC)nc2ccccc21 | inactive | inactive | inactive | inactive | inactive | inactive | inactive | 26.1 µM (active) | inactive | inactive | – | – | – | – | – | – | – | – | –
Cc1ccc(-c2c(Cl)nc(C#N)n2S(=O)(=O)N(C)C)cc1 | – | inactive | – | inactive | inactive | – | – | 3.53 µM (active) | – | – | 9 µM (active) | 0.00629 µM (active) | 7.28 µM (active) | 19.5 µM (active) | 7.21 µM (active) | – | – | – | –
CCNc1nc(Cl)nc(NC(C)C)n1 | inactive | inactive | inactive | inactive | inactive | inactive | inactive | 40.5 µM (active) | inactive | inactive | – | – | – | – | – | – | – | – | –
CCNc1nc(Cl)nc(NCC)n1 | inactive | inactive | inactive | inactive | inactive | inactive | inactive | 21.4 µM (active) | inactive | inactive | – | – | – | – | – | – | – | – | –
COc1nc(NC(C)C)nc(NC(C)C)n1 | inactive | inactive | inactive | inactive | inactive | inactive | inactive | 36 µM (active) | inactive | inactive | – | – | – | – | – | – | – | – | –
CCOc1cc(Oc2ccc(C(F)(F)F)cc2Cl)ccc1[N+](=O)[O-] | inactive | – | – | inactive | inactive | – | – | 9.84 µM (active) | inactive | inactive | 32 µM (active) | – | 36.2 µM (active) | 50 µM (active) | – | 14.4 µM (active) | – | – | –
Cc1cc(Cl)ccc1OCC(=O)O | inactive | inactive | inactive | inactive | inactive | inactive | inactive | 50 µM (active) | inactive | inactive | – | – | – | – | – | – | – | – | –
CC1=C(C(=O)Nc2ccccc2)SCCO1 | inactive | inactive | – | inactive | – | – | – | 89.9 µM (active) | – | inactive | 30.8 µM (active) | – | 12.8 µM (active) | 50 µM (active) | 50 µM (active) | – | 50 µM (active) | – | –
COC(=O)C(C)Oc1ccc(Oc2ccc(Cl)cc2Cl)cc1 (stereo unspecified) | – | inactive | inactive | inactive | inactive | inactive | inactive | 38.3 µM (active) | inactive | inactive | – | – | – | – | – | – | – | – | –
CCCC1COC(Cn2cncn2)(c2ccc(Cl)cc2Cl)O1 (stereo unspecified) | inactive | – | – | – | – | – | – | 40 µM (active) | – | – | 83.3 µM (active) | – | 37.2 µM (active) | 34.6 µM (active) | 77.7 µM (active) | 72 µM (active) | 90.2 µM (active) | 33.2 µM (active) | –
O=C(O)c1nc(Cl)ccc1Cl | – | inactive | inactive | inactive | inactive | inactive | inactive | 50 µM (active) | inactive | inactive | – | – | – | – | – | – | – | – | inactive
